Experiments:
Test in all cases: DAPPL (digital affinity profiling via proximity ligation, sequencing); 10 mM Tris-HCl pH 7.5, 50 mM NaCl, 1 mM DTT, 4% glycerol, room temperature, 30 min; GST-TFs on glutathione beads, 16-mer random dsDNA library, 0.1% formaldehyde crosslink after washing; high values mean tight binding
Settings in all cases: protein: recombinant; tags: N-terminal GST; dsDNA, one strand shown
[1] = target: T1, FLI1 (Homo sapiens, UniProt Q01543 1-452)
T1 sequence: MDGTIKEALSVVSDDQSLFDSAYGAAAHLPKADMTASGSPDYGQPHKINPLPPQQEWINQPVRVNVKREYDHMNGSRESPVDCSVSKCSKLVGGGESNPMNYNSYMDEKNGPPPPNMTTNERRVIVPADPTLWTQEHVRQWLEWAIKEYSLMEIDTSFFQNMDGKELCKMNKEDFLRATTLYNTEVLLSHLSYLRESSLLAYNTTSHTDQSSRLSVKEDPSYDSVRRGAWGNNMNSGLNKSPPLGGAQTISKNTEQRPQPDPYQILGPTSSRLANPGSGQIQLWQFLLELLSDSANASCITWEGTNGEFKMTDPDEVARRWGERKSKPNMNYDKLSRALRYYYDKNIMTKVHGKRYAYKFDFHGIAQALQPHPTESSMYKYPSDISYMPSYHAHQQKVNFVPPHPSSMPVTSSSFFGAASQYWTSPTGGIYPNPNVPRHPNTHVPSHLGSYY
Procedure, shortened: (§1)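 Pools were built from human transcription factors expressed in yeast as GST fusions, captured on glutathione beads and DNA-barcoded, along with a tag-only sample. Incubation with 200 nmole of a 16-mer random double-stranded DNA library lasted 30 min at room temperature in Tris/NaCl/DTT/glycerol buffer, and was followed by washing, 0.1% formaldehyde crosslinking, proximity ligation, PCR amplification and Illumina NextSeq500 sequencing. Binding signal is the quotient of each hexamer's read frequency for a factor and its frequency for the tag-only sample.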

[2] = target: T2, ELK1 (Homo sapiens, UniProt P19419 1-428)
T2 sequence: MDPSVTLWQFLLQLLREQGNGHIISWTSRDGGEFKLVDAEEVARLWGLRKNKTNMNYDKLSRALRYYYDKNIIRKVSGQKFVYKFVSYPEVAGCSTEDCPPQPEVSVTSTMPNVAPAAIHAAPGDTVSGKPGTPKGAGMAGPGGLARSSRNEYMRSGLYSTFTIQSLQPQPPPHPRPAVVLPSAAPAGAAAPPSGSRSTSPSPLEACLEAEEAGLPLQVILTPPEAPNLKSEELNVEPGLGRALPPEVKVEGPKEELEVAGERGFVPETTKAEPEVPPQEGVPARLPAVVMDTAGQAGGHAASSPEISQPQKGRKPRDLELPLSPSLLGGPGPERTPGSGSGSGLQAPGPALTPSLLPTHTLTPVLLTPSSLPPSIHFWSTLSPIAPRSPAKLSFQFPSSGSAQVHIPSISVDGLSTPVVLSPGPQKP
Procedure, shortened: as §1

[3] = target: T3, GABPA (Homo sapiens, UniProt Q06546 1-454)
T3 sequence: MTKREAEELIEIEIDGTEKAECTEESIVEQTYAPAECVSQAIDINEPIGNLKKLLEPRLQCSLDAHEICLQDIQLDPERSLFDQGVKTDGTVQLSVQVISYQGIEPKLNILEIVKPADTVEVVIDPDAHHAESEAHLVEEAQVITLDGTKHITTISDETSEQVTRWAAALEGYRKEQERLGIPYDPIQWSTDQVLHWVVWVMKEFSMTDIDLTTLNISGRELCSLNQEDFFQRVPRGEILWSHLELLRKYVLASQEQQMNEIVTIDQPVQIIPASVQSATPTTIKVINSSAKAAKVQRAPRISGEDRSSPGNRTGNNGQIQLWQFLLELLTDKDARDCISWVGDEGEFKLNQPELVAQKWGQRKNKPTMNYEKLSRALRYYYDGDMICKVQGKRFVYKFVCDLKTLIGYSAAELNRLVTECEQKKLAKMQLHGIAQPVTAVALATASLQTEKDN
Procedure, shortened: as §1

[4] = target: T4, ERG (Homo sapiens, UniProt P11308 1-479)
T4 sequence: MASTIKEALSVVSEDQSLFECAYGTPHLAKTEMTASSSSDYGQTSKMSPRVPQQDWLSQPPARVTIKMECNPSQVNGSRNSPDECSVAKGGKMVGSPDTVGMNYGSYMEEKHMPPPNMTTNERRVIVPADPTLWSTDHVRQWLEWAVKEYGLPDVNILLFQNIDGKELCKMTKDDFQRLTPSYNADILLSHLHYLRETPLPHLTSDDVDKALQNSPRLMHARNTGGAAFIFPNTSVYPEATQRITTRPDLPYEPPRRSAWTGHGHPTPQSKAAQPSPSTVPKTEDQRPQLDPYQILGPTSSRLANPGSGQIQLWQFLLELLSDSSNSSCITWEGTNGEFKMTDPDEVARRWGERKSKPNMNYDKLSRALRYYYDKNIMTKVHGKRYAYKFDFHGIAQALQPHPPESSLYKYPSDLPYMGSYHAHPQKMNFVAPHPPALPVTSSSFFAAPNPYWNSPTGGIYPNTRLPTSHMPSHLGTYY
Procedure, shortened: as §1

[5] = target: ELF1 (Homo sapiens, UniProt P32519 1-619)
Procedure, shortened: as §1

[6] = target: T5, EHF (Homo sapiens, UniProt Q9NZC4 1-300)
T5 sequence: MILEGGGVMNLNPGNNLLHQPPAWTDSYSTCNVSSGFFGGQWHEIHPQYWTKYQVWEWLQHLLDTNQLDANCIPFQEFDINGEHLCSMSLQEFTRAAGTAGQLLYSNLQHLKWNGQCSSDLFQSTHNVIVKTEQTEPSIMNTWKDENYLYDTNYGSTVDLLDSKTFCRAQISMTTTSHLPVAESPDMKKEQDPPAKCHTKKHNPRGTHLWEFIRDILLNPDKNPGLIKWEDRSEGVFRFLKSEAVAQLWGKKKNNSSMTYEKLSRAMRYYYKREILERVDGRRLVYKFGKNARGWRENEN
Procedure, shortened: as §1

[7] = target: SPI1 (Homo sapiens, UniProt P17947 1-270)
Procedure, shortened: as §1

[8] = target: SPIB (Homo sapiens, UniProt Q01892 1-262)
Procedure, shortened: as §1

[9] = target: T6, ELK3 (Homo sapiens, UniProt P41970 1-407)
T6 sequence: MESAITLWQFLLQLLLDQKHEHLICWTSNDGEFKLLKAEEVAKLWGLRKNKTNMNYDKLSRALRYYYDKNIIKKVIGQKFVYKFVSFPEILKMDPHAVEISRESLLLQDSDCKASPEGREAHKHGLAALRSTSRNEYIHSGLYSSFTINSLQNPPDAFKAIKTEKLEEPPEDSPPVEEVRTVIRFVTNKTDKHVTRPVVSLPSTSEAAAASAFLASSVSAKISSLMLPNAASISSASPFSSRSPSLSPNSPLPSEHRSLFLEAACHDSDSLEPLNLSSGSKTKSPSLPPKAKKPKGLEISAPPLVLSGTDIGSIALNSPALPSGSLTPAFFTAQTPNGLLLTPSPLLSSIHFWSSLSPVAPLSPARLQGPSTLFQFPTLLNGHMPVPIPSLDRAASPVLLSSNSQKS
Procedure, shortened: as §1

SPIB, sequence (Q01892 whole entry): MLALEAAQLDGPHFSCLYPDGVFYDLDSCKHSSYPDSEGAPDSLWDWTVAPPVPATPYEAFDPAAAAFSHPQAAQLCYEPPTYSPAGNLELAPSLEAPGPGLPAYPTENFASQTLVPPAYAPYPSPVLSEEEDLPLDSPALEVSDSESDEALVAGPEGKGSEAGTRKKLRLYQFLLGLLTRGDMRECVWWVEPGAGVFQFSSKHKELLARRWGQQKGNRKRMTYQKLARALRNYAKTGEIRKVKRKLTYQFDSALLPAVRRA
ELF1, sequence (P32519 whole entry): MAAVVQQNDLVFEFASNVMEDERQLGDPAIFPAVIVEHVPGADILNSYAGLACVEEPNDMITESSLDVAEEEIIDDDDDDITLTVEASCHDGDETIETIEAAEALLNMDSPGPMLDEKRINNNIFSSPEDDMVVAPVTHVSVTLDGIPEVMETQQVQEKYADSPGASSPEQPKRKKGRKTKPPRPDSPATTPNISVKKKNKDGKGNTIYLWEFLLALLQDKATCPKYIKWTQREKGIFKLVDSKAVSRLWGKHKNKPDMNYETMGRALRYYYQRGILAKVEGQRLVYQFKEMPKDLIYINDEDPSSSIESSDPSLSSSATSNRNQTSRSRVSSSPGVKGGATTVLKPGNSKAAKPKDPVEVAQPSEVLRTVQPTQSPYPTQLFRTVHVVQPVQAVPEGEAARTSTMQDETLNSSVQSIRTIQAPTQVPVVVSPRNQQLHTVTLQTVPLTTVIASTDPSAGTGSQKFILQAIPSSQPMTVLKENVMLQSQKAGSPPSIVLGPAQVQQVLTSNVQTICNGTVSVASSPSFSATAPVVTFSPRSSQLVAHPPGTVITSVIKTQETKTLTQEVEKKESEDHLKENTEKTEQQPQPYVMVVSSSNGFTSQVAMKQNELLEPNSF

Sequence | binding signal [1] | binding signal [2] | binding signal [3] | binding signal [4] | binding signal [5] | binding signal [6] | binding signal [7] | binding signal [8] | binding signal [9]
GCCTTC | 1.41 fold enrichment (6-mer frequency, TF over GST control) | 1.51 fold enrichment (6-mer frequency, TF over GST control) | 1.54 fold enrichment (6-mer frequency, TF over GST control) | 1.52 fold enrichment (6-mer frequency, TF over GST control) | 1.58 fold enrichment (6-mer frequency, TF over GST control) | 1.43 fold enrichment (6-mer frequency, TF over GST control) | 1.39 fold enrichment (6-mer frequency, TF over GST control) | 1.54 fold enrichment (6-mer frequency, TF over GST control) | 1.52 fold enrichment (6-mer frequency, TF over GST control)
ACTTAT | 1.4 fold enrichment (6-mer frequency, TF over GST control) | 1.4 fold enrichment (6-mer frequency, TF over GST control) | 1.47 fold enrichment (6-mer frequency, TF over GST control) | 1.37 fold enrichment (6-mer frequency, TF over GST control) | 1.46 fold enrichment (6-mer frequency, TF over GST control) | 1.41 fold enrichment (6-mer frequency, TF over GST control) | 1.39 fold enrichment (6-mer frequency, TF over GST control) | 1.38 fold enrichment (6-mer frequency, TF over GST control) | 1.5 fold enrichment (6-mer frequency, TF over GST control)
ACCTAA | 1.19 fold enrichment (6-mer frequency, TF over GST control) | 1.08 fold enrichment (6-mer frequency, TF over GST control) | 1.17 fold enrichment (6-mer frequency, TF over GST control) | 1.13 fold enrichment (6-mer frequency, TF over GST control) | 1.18 fold enrichment (6-mer frequency, TF over GST control) | 1.12 fold enrichment (6-mer frequency, TF over GST control) | 1.2 fold enrichment (6-mer frequency, TF over GST control) | 1.19 fold enrichment (6-mer frequency, TF over GST control) | 1.2 fold enrichment (6-mer frequency, TF over GST control)
TCTGCC | 1.49 fold enrichment (6-mer frequency, TF over GST control) | 1.36 fold enrichment (6-mer frequency, TF over GST control) | 1.51 fold enrichment (6-mer frequency, TF over GST control) | 1.49 fold enrichment (6-mer frequency, TF over GST control) | 1.54 fold enrichment (6-mer frequency, TF over GST control) | 1.37 fold enrichment (6-mer frequency, TF over GST control) | 1.37 fold enrichment (6-mer frequency, TF over GST control) | 1.32 fold enrichment (6-mer frequency, TF over GST control) | 1.18 fold enrichment (6-mer frequency, TF over GST control)
TTTTCT | 1.31 fold enrichment (6-mer frequency, TF over GST control) | 1.29 fold enrichment (6-mer frequency, TF over GST control) | 1.27 fold enrichment (6-mer frequency, TF over GST control) | 1.34 fold enrichment (6-mer frequency, TF over GST control) | 1.29 fold enrichment (6-mer frequency, TF over GST control) | 1.46 fold enrichment (6-mer frequency, TF over GST control) | 1.45 fold enrichment (6-mer frequency, TF over GST control) | 1.18 fold enrichment (6-mer frequency, TF over GST control) | 1.31 fold enrichment (6-mer frequency, TF over GST control)
AGCTCC | 1.38 fold enrichment (6-mer frequency, TF over GST control) | 1.23 fold enrichment (6-mer frequency, TF over GST control) | 1.32 fold enrichment (6-mer frequency, TF over GST control) | 1.2 fold enrichment (6-mer frequency, TF over GST control) | 1.28 fold enrichment (6-mer frequency, TF over GST control) | 1.31 fold enrichment (6-mer frequency, TF over GST control) | 1.25 fold enrichment (6-mer frequency, TF over GST control) | 1.21 fold enrichment (6-mer frequency, TF over GST control) | 1.17 fold enrichment (6-mer frequency, TF over GST control)
AATCTT | 1.36 fold enrichment (6-mer frequency, TF over GST control) | 1.24 fold enrichment (6-mer frequency, TF over GST control) | 1.28 fold enrichment (6-mer frequency, TF over GST control) | 1.32 fold enrichment (6-mer frequency, TF over GST control) | 1.29 fold enrichment (6-mer frequency, TF over GST control) | 1.29 fold enrichment (6-mer frequency, TF over GST control) | 1.26 fold enrichment (6-mer frequency, TF over GST control) | 1.29 fold enrichment (6-mer frequency, TF over GST control) | 1.44 fold enrichment (6-mer frequency, TF over GST control)
ATGAAC | 1.31 fold enrichment (6-mer frequency, TF over GST control) | 1.28 fold enrichment (6-mer frequency, TF over GST control) | 1.27 fold enrichment (6-mer frequency, TF over GST control) | 1.19 fold enrichment (6-mer frequency, TF over GST control) | 1.27 fold enrichment (6-mer frequency, TF over GST control) | 1.32 fold enrichment (6-mer frequency, TF over GST control) | 1.21 fold enrichment (6-mer frequency, TF over GST control) | 1.27 fold enrichment (6-mer frequency, TF over GST control) | 1.44 fold enrichment (6-mer frequency, TF over GST control)

From article PMC7862700, “An all-to-all approach to the identification of sequence-specific readers for epigenetic DNA modifications on cytosine”
